Experimental data as given in PubChem BioAssay AID1345085 (National Center for Advancing Translational Sciences (NCATS), 2018).
Inconclusive results are not listed. Values without a mark were called inactive. The source made the active and inactive calls. Calls come from the whole dose curve; as a rule, active = well fitted cell-killing curve with a large enough effect; inconclusive = small, poorly fitted or top-dose-only effect, or effect the other way; inactive = no such curve, though single readings can be large or run the other way.

The compounds below were run on CASKI (assay: Confirmatory qHTS for gynecologic anti-cancer compounds from libraries of approved drugs and bioactive compounds). Conditions: gynecologic cancer cell panel viability, ATPlite luminescence, 48 h; series mostly up to 57.6 µM; activity change, negative = viability loss: at the top concentration.
Outline: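 Cells (1,000/well) plated 16 h, then exposed 48 h at 37 °C to 11 concentrations (1:3) from 57.5 uM to 0.977 nM. Viability by ATPlite luminescence after 15 min; IC50 derived, with HEK 293T used for selectivity index.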
% is set by controls: 0 for no effect and ±100 for the full control effect; potency is the fitted concentration of half-maximal effect.
Note: nearly all actives have a fitted effect of over 55% in size.

SMILES | Potency | activity change, negative = viability loss
CC(Oc1ccc2[nH]nc(/C=C/c3cnn(CCO)c3)c2c1)c1c(Cl)cncc1Cl (configuration not stated) | 5.44 µM (active) | 
Cc1cc(CN2CCN(c3c(Br)cnc4nc(-c5ccc(N6CCN(C)CC6)cc5)[nH]c34)CC2)no1 | 27.3 µM (active) | 
O=C(Nc1cn[nH]c1-c1nc2ccc(CN3CCOCC3)cc2[nH]1)NC1CC1 | 2.73 µM (active) | 
Cc1nc(NC(=O)N2CCCC2C(N)=O)sc1-c1ccnc(C(C)(C)C(F)(F)F)c1 (configuration not stated) | 7.69 µM (active) | 
CC[C@]1(O)C[C@H]2CN(CCc3c([nH]c4ccccc34)[C@@](C(=O)OC)(c3cc4c(cc3OC)N(C=O)[C@H]3[C@@](O)(C(=O)OC)[C@H](OC(C)=O)[C@]5(CC)C=CCN6CC[C@]43[C@@H]65)C2)C1 |  | -0.871%
O=c1c2ccccc2nc2n1CCc1c-2[nH]c2ccccc12 |  | -1.84%
CCOC(=O)C1=C(C)NC2=C(C(=O)CC(C)(C)C2)C1c1ccc(-c2ccccc2)cc1 (configuration not stated) |  | -23.5%
CCCC(=O)O[C@]1(C(=O)CCl)[C@@H](C)C[C@H]2[C@@H]3CCC4=CC(=O)C=C[C@]4(C)[C@@]3(F)C(=O)C[C@@]21C | 30.6 µM (active) | 
O=C(/C=C/c1cccc(S(=O)(=O)Nc2ccccc2)c1)NO | 4.73 µM (active) | 
CN(C)C(CCOc1cccc2ccccc12)c1ccccc1 (configuration not stated) |  | -2.64%
CN(C)CC/C=C1\c2ccccc2COc2ccccc21 |  | -1.95%
Nc1nc(Cl)nc2c1ncn2C1OC(CO)C(O)C1F (configuration not stated) | 1.22 µM (active) | 
CNC(=O)c1ccccc1Sc1ccc2c(/C=C/c3ccccn3)n[nH]c2c1 | 13.7 µM (active) | 
Cc1nc(Nc2n[nH]c3c2CN(C(=O)NC(CN(C)C)c2ccccc2)C3(C)C)c2sccc2n1 (configuration not stated) | 3.06 µM (active) | 
COC(C)(C)CCn1nc(Nc2c(C)cccc2C)c2cnc(Nc3ccc(OCCN4CCCC4)c(F)c3)nc21 | 3.43 µM (active) | 
CNC(=O)c1ccccc1Nc1nc(Nc2ccc(N3CCOCC3)cc2OC)ncc1Cl | 6.11 µM (active) | 

SMILES | Potency | activity change, negative = viability loss
CC(=O)NCC(=O)N1C2CCC1c1cc(Nc3ncc(C(F)(F)F)c(NC4CCC4)n3)ccc12 (configuration not stated) | 9.68 µM (active) | 
CCCCc1oc2ccc(NS(C)(=O)=O)cc2c1C(=O)c1ccc(OCCCN(CCCC)CCCC)cc1 | 27.3 µM (active) | 
Cc1cc(C2CCCCC2)n(O)c(=O)c1 | 3.96 µM (active) | 
CC(C)C[C@H](NC(=O)[C@H](CCc1ccccc1)NC(=O)CN1CCOCC1)C(=O)N[C@@H](Cc1ccccc1)C(=O)N[C@@H](CC(C)C)C(=O)[C@@]1(C)CO1 | 9.68 µM (active) | 
C=CC(=O)Nc1cc2c(Nc3ccc(F)c(Cl)c3)ncnc2cc1OCCCN1CCOCC1 | 27.3 µM (active) | 
COc1cc2c(c(OC)c1OC)-c1ccc(OC)c(=O)cc1[C@@H](NC(C)=O)CC2 |  | -4.77% [at 486 µM]
CO[C@@]12[C@H](COC(N)=O)C3=C(C(=O)C(C)=C(N)C3=O)N1C[C@@H]1N[C@@H]12 |  | 5.69%
CC(Oc1cc(-n2cnc3ccc(CN4CCN(C)CC4)cc32)sc1C(N)=O)c1ccccc1C(F)(F)F (configuration not stated) | 13.7 µM (active) | 
Cc1ccc(C(=O)Nc2ccc(CN3CCN(C)CC3)c(C(F)(F)F)c2)cc1C#Cc1cnc2cccnn12 | 21.7 µM (active) | 
CCCCc1nc2cc(/C=C/C(=O)NO)ccc2n1CCN(CC)CC | 4.85 µM (active) | 
CCc1c2c(nc3ccc(O)cc13)-c1cc3c(c(=O)n1C2)COC(=O)[C@]3(O)CC | 0.153 µM (active) | 
NC(=O)Nc1cc(-c2cccc(F)c2)sc1C(=O)NC1CCCNC1 (configuration not stated) | 2.17 µM (active) | 
O=c1cc(CN2CCOCC2)occ1OCCCCCSc1ccnc2cc(C(F)(F)F)ccc12 | 24.3 µM (active) | 
NC(=O)c1cnc(-c2ccc(C3(N)CCC3)cc2)c(-c2ccccc2)c1 | 21.7 µM (active) | 
Cc1nc(N)sc1-c1ccnc(Nc2ccc(N3CCOCC3)cc2)n1 | 24.3 µM (active) | 
Cn1c(=O)c(F)c(Nc2ccc(I)cc2F)c2c(=O)n(CC(O)CO)cnc21 (configuration not stated) | 24.3 µM (active) | 
